Screening data (PubChem BioAssay)
This is a sample that favours compounds with a hit; in the whole collection about 5.2% have one here.
Tau ThT inhib: inhibitors of human tau fibril formation, thioflavin T binding; P10636; 270,000 tested, 2.1% active; recombinant tau K18 P301L, heparin-induced fibrillization, ThT fluorescence; Potency, µM (doses to about 57.4 µM), inactives show at the top dose activity, negative = inhibition, most hits filed as inhibitors; AID 1460; note: potency is the fitted concentration of half-maximal effect; nearly all actives have a fitted effect of over 55% in size
Target sequence (P10636 561-689 P618L limits assumed): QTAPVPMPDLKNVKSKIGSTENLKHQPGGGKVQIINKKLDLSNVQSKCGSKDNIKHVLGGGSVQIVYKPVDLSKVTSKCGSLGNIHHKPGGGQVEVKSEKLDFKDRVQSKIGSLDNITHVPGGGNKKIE
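K18 P301L tau (15 uM + 0.24 uM Alexa 594-tagged), heparin 20 uM, NaOAc pH 7, 6 h 37 C; ThT 30 uM, 1 h RT, ex 450/em 510 nm.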
FBPA coupling cs: counter-screen for Giardia aldolase inhibitors: coupling enzyme system; coupling enzyme system counterscreen, AmpLite Red fluorescence; activity change, negative = inhibition, % at 58.2 µM, hits read low; 290,000 tested, 0.67% active; AID 2472; in the data active = activity change below about -30%
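Final compound at 57.5 uM, incubated 10 min at RT with coupling enzyme reagent (glyceraldehyde-3-phosphate), then 20 min with substrate and AmpLite Red detection. Fluorescence read at 525/598 nm; tests interference with the coupling assay, not aldolase inhibition.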
Sfp inh: blocks B. subtilis Sfp PPTase activity; Q9F4F7; Biochemical Sfp PPTase activity, qHTS; Potency, µM, for the others: largest response in the series, negative = inhibition, most hits filed as inhibitors; 310,000 tested, 3.5% active; AID 1490;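 note: the enzyme is Sfp with the accession as filed and its product quenches rhodamine fluorescence; potency is the fitted concentration of half-maximal effect; 0% = enzyme reaction without inhibitor and -100% = no enzyme wells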
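Buffer: 50 mM Hepes-Na pH 7.6, 10 mM MgCl2, 0.01% Nonidet P-40, 0.01% BSA. Enzyme 15 nM, pre-exposed to compound 15 min; substrates then added and fluorescence change tracked over 30 min.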
Tau fluor counter: counter-screen for tau fibril formation inhibitors | tau K18 P301L Alexa594 fluorescence, heparin fibrillization | Potency, µM (series often up to 57.7 µM), without a hit: at the highest dose activity change, negative = decrease | 280,000 tested, 0.93% active | AID 1463; note: potency is the fitted concentration of half-maximal effect; nearly all actives have a fitted effect of over 55% in size
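Human tau K18 P301L (15 uM unlabeled, 0.24 uM Alexa 594-labeled) in 100 mM sodium acetate pH 7 with 20 uM heparin, 6 hr at 37 C. ThT 30 uM added, 1 hr ambient; Alexa 594 FP and total fluorescence read at 555/632 nm.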
Tau FP inhib: inhibitors of human tau fibril formation. P10636. K18 P301L tau heparin fibrillization, Alexa594 FP, 6 h. Potency, µM (highest dose often 57.7 µM), for inactives: top-dose activity, negative = inhibition, hits mostly inhibitors. 280,000 tested, 0.39% active. AID 1468; note: potency is the fitted concentration of half-maximal effect; nearly all actives have a fitted effect of over 55% in size
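Recombinant K18 P301L […], labeled with Alexa 594 at 0.24 uM over 15 uM unlabeled; heparin inducer 20 uM final; 37 C, 6 hr; FP endpoint.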
Numbers without * were called inactive. Unless noted, calls come from the whole dose curve; as a rule, active = well fitted curve in the direction sought with a large enough effect; inconclusive = small, poorly fitted or top-dose-only effect, or another doubt; inactive = no such curve, though single readings can be large; an effect the other way counts as inactive or inconclusive. Unless noted, % is set by controls: 0 for no effect and ±100 for the full control effect.

Screening CC(=O)c1cccc(NC(=O)C2C3C=CC(C3)C2C(=O)O)c1 (stereo unspecified) returned Tau ThT inhib -5%, FBPA coupling cs 0, Sfp inh -26%, Tau fluor counter -4% and Tau FP inhib 6%.
Screening Cc1cccc(CC(Cc2nc3ccccc3[nH]2)c2nc3ccccc3[nH]2)c1 (stereo unspecified) returned Tau ThT inhib -12%, FBPA coupling cs -3, Sfp inh 40µM*, Tau fluor counter inconclusive and Tau FP inhib -16%.
For Cc1nc2c(C(=O)Nc3ccc(N4CCCC(O)C4)cc3)snc2c(=O)[nH]1 (stereo unspecified) the results were FBPA coupling cs -3, Sfp inh 10%, Tau fluor counter inconclusive and Tau FP inhib -1%.
Screening Cc1ccc2c(c1)C1C=CCC1C(C(=O)O)N2 (stereo unspecified) returned Tau ThT inhib 14µM*, FBPA coupling cs -3, Sfp inh inconclusive, Tau fluor counter inconclusive and Tau FP inhib inconclusive.
Screening CCOC(=O)COc1ccc(C(=O)c2ccccc2)c(O)c1 returned Tau ThT inhib -7%, FBPA coupling cs -1, Sfp inh -12%, Tau fluor counter -8% and Tau FP inhib 6%.
`O=C(N/N=C/c1ccc(Cl)cc1)c1cc(-c2cccnc2)nc2ccccc12` gave Tau ThT inhib 5%, FBPA coupling cs 4, Sfp inh -10%, Tau fluor counter -28% and Tau FP inhib inconclusive.
S=c1[nH]nc(-c2cc(-c3ccco3)[nH]n2)n1-c1ccccc1Cl was read as Tau ThT inhib 20µM*, FBPA coupling cs -4, Sfp inh 28µM*, Tau fluor counter inconclusive and Tau FP inhib inconclusive.
For CCCOc1ccccc1/C=C1/C(=O)ON=C1C the results were FBPA coupling cs 3 and Sfp inh 56µM*.
Screening O=C(NC(=S)Nc1ccc(N2CCOCC2)cc1)c1ccccc1 returned Tau ThT inhib inconclusive, FBPA coupling cs 0, Sfp inh -26%, Tau fluor counter inconclusive and Tau FP inhib 5%.
Screening Cc1ccc(-n2nc(C)c3c2OC(N)=C(C#N)C3c2ccco2)cc1 (stereo unspecified) returned Tau ThT inhib 25µM*, FBPA coupling cs -7, Sfp inh -16%, Tau fluor counter inconclusive and Tau FP inhib -11%.
CCC(=O)Nc1ccc(Cl)c(-c2nc3ccccc3[nH]2)c1 was read as Tau ThT inhib -2%, Tau fluor counter -6% and Tau FP inhib 0%.
Screening CCn1c(=S)[nH]c2cc(C(=O)OC)ccc2c1=O returned Tau ThT inhib -7%, FBPA coupling cs 2, Sfp inh 16%, Tau fluor counter -7% and Tau FP inhib 3%.
`Cc1ccc(C(=O)N/C(=C/c2ccco2)C(=O)NCC2CCCO2)cc1` (stereo unspecified) gave Tau ThT inhib -5%, FBPA coupling cs 4, Sfp inh 8%, Tau fluor counter -2% and Tau FP inhib 2%.
O=S(=O)(/N=C/c1c(O)ccc2ccccc12)c1cccs1 was read as Tau ThT inhib inconclusive, FBPA coupling cs -50*, Sfp inh -26%, Tau fluor counter -25% and Tau FP inhib inconclusive.
`Cc1ccc(OCC(=O)N/N=C/c2cc([N+](=O)[O-])ccc2N2CCCCC2)cc1` gave Tau ThT inhib -9%, FBPA coupling cs 0, Sfp inh 18%, Tau fluor counter -16% and Tau FP inhib 12%.
`C/C(=N\NC(=O)c1cc2ccccc2cc1O)c1ccc2c(c1)OCO2` gave Tau ThT inhib 7.1µM*, FBPA coupling cs -4, Sfp inh -11%, Tau fluor counter inconclusive and Tau FP inhib 1%.
Screening CC(C)C[C@H](NC(=O)CNC(=O)[C@H](C)NC(=O)[C@H](CC(C)C)NC(=O)[C@H](CCCNC(=N)N)NC(=O)[C@H](Cc1cnc[nH]1)NC(=O)[C@@H](NC(=O)[C@@H](NC(=O)[C@@H]1CSSC[C@H](NC(=O)[C@@H](N)CO)C(=O)N[C@@H](CC(N)=O)C(=O)N[C@@H]([C@@H](C)O)C(=O)N[C@@H](C)C(=O)N[C@@H]([C@@H](C)O)C(=O)N1)C(C)C)[C@@H](C)O)C(=O)N[C@@H](CC(C)C)C(=O)N[C@@H](CO)C(=O)N[C@@H](CCCNC(=N)N)C(=O)N[C@@H](CO)C(=O)NCC(=O)NCC(=O)N[C@H](C(=O)N[C@H](C(=O)N[C@@H](CCCCN)C(=O)N[C@@H](CC(=O)O)C(=O)N[C@@H](CC(N)=O)C(=O)N[C@@H](Cc1ccccc1)C(=O)N[C@H](C(=O)N1CCC[C@H]1C(=O)N[C@H](C(=O)N[C@@H](CC(N)=O)C(=O)N[C@H](C(=O)NCC(=O)N[C@@H](CO)C(=O)N[C@@H](CCCCN)C(=O)N[C@@H](C)C(=O)N[C@@H](Cc1ccccc1)C(N)=O)C(C)C)[C@@H](C)O)C(C)C)C(C)C)C(C)C returned FBPA coupling cs -1 and Sfp inh 3%.
Screening Cc1nc(NCc2ccccc2)c2nc(-c3ccccc3)n(CCN(C)C)c2n1 returned Tau ThT inhib -10%, FBPA coupling cs 6, Sfp inh 6%, Tau fluor counter -9% and Tau FP inhib 4%.
For COc1ccc(Cl)cc1-n1c(N)c(C(N)=O)sc1=S the results were Tau ThT inhib -3%, FBPA coupling cs 2, Sfp inh 16µM*, Tau fluor counter -6% and Tau FP inhib -12%.
